About 83,000 compounds went through this panel and 20% of them were active in at least one assay; those are over-represented in the sample as a whole.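 Single-concentration screen, 48 h exposure, 96-well plates. Endpoint: percent growth. Below 10 = active.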 Activity calls are given as the source filed them.
Assays:
Experiment in all cases: NCI-60 one-dose screen, 48 h (100 = growth as untreated, 0 = no growth, -100 = all killed)
Settings in all cases: 10 µM
SR leukemia = tested on: SR leukemia
RPMI-8226 leukemia = tested on: RPMI-8226 leukemia
OVCAR-8 ovarian = tested on: OVCAR-8 ovarian
OVCAR-5 ovarian = tested on: OVCAR-5 ovarian
OVCAR-4 ovarian = tested on: OVCAR-4 ovarian
SK-OV-3 ovarian = tested on: SK-OV-3 ovarian
IGROV1 ovarian = tested on: IGROV1 ovarian
OVCAR-3 ovarian = tested on: OVCAR-3 ovarian
HS 578T breast = tested on: HS 578T breast
NCI/ADR-RES ovarian = tested on: NCI/ADR-RES ovarian
T-47D breast = tested on: T-47D breast
BT-549 breast = tested on: BT-549 breast
MDA-MB-435 melanoma = tested on: MDA-MB-435 melanoma
SW-620 colon = tested on: SW-620 colon
MCF7 breast = tested on: MCF7 breast
HCT-116 colon = tested on: HCT-116 colon
HCC-2998 colon = tested on: HCC-2998 colon
KM12 colon = tested on: KM12 colon

Measured: growth

CC(=O)Nc1ccc(CC[C@H]2CCC/C=C/[C@@H]3C[C@H](O)C[C@H]3[C@H](O)/C=C/C(=O)O2)cc1
inactive: OVCAR-5 ovarian 23% | OVCAR-4 ovarian 18.4% | SK-OV-3 ovarian 29.8% | IGROV1 ovarian 20.3% | HS 578T breast 34.9% | NCI/ADR-RES ovarian 18.7% | BT-549 breast 27.5% | MDA-MB-435 melanoma 14.7%
active: SR leukemia 3.92% | RPMI-8226 leukemia 3.69% | OVCAR-8 ovarian 0.483% | OVCAR-3 ovarian 6.39% | T-47D breast 7.42% | SW-620 colon 0.331% | MCF7 breast -14.8% | HCT-116 colon -67.9% | HCC-2998 colon 2.85%

O=C(NCCCNS(=O)(=O)c1ccc(Cl)cc1)Nc1ccc(-n2cc(-c3ccncc3)c(-c3ccc(Cl)c(O)c3)n2)cc1
inactive: SR leukemia 17% | RPMI-8226 leukemia 18.7% | OVCAR-8 ovarian 36% | OVCAR-5 ovarian 70.8% | OVCAR-4 ovarian 44.2% | SK-OV-3 ovarian 68.8% | IGROV1 ovarian 62% | OVCAR-3 ovarian 50% | HS 578T breast 40.9% | NCI/ADR-RES ovarian 76.8% | T-47D breast 22.2% | BT-549 breast 26.6% | MDA-MB-435 melanoma 28.4% | SW-620 colon 50.3% | MCF7 breast 13.8% | HCT-116 colon 16.2% | HCC-2998 colon 57.9% | KM12 colon 28.6%

COc1cc(OC)c2c(=O)c(O)c(-c3ccccc3)oc2c1
inactive: SR leukemia 40.1% | RPMI-8226 leukemia 68.9% | OVCAR-8 ovarian 61.9% | OVCAR-5 ovarian 89% | OVCAR-4 ovarian 65.3% | SK-OV-3 ovarian 81.1% | IGROV1 ovarian 78.8% | OVCAR-3 ovarian 68.4% | HS 578T breast 88.9% | NCI/ADR-RES ovarian 65.9% | T-47D breast 92.1% | BT-549 breast 85.6% | MDA-MB-435 melanoma 86.9% | SW-620 colon 77.7% | MCF7 breast 70.1% | HCT-116 colon 63.1% | HCC-2998 colon 83.9%

COc1ccccc1/C=N\N/C(N)=N\N=C\c1ccccc1OC
inactive: OVCAR-8 ovarian 27.2% | OVCAR-5 ovarian 32.3% | OVCAR-4 ovarian 42.4% | SK-OV-3 ovarian 26.3% | IGROV1 ovarian 12% | NCI/ADR-RES ovarian 22.6% | T-47D breast 60.9% | SW-620 colon 13.1% | MCF7 breast 11.3%
active: SR leukemia -23.1% | RPMI-8226 leukemia 1.89% | OVCAR-3 ovarian -13.2% | HS 578T breast -14.7% | BT-549 breast -4.14% | MDA-MB-435 melanoma -39.2% | HCT-116 colon 5.25% | HCC-2998 colon 5.64%

CC1/C=C/C=C/C=C/C=C/C=C/C=C/C=C/C(O[C@@H]2O[C@H](C)[C@H](O)[C@@H](O)[C@@H]2N)CC(O)C(C(=O)O)C(O)CC(=O)CC(O)CC(O)CC(O)CC(=O)CCCC(=O)CC(=O)OC1C(C)CC(C)C(O)CC(=O)c1ccc(N)cc1 (stereo not given in full)
active: SR leukemia -63.1% | RPMI-8226 leukemia -43.7% | OVCAR-8 ovarian -97.5% | OVCAR-5 ovarian -98.9% | OVCAR-4 ovarian -96.1% | SK-OV-3 ovarian -100% | IGROV1 ovarian -83.7% | OVCAR-3 ovarian -99.7% | HS 578T breast -52.8% | NCI/ADR-RES ovarian -99.6% | T-47D breast -87.1% | BT-549 breast -93% | MDA-MB-435 melanoma -93% | SW-620 colon -95.3% | MCF7 breast -87% | HCT-116 colon -90.7% | HCC-2998 colon -98.1% | KM12 colon -96%

CC(C)c1cc(N=O)cc(C(C)C)c1O
inactive: SR leukemia 106% | RPMI-8226 leukemia 93.5% | OVCAR-8 ovarian 103% | OVCAR-5 ovarian 97.2% | OVCAR-4 ovarian 104% | SK-OV-3 ovarian 109% | IGROV1 ovarian 121% | OVCAR-3 ovarian 110% | HS 578T breast 107% | NCI/ADR-RES ovarian 99.8% | T-47D breast 108% | BT-549 breast 111% | MDA-MB-435 melanoma 109% | SW-620 colon 100% | MCF7 breast 103% | HCT-116 colon 110% | HCC-2998 colon 104% | KM12 colon 111%

CC(C)(C)OC(=O)N1CCc2c(sc3ncnc(N/N=C/c4cccc5ccccc45)c23)C1
active: RPMI-8226 leukemia 2.4% | NCI/ADR-RES ovarian 8.76% | MDA-MB-435 melanoma -11.7% | MCF7 breast 2.21%
inactive: SR leukemia 24.1% | OVCAR-8 ovarian 27.6% | OVCAR-5 ovarian 31.8% | OVCAR-4 ovarian 33.4% | SK-OV-3 ovarian 37% | IGROV1 ovarian 26.9% | OVCAR-3 ovarian 46.4% | HS 578T breast 17.2% | T-47D breast 12.6% | BT-549 breast 58.7% | SW-620 colon 27.3% | HCT-116 colon 10.5% | HCC-2998 colon 37.1% | KM12 colon 23.4%

O=C(O)c1ccc(-n2cc(CNc3ccc(Oc4ccccc4)cc3)c(-c3ccccc3)n2)cc1
inactive: SR leukemia 38.6% | RPMI-8226 leukemia 73% | OVCAR-8 ovarian 92.3% | OVCAR-5 ovarian 98.9% | OVCAR-4 ovarian 81.4% | SK-OV-3 ovarian 112% | IGROV1 ovarian 86.4% | OVCAR-3 ovarian 86.9% | HS 578T breast 105% | NCI/ADR-RES ovarian 90.1% | T-47D breast 75% | BT-549 breast 83.1% | MDA-MB-435 melanoma 94.2% | SW-620 colon 99.4% | MCF7 breast 85.4% | HCT-116 colon 88.5% | HCC-2998 colon 120% | KM12 colon 80.3%

CC(C)(C)OC(=O)N1CCc2c(sc3ncnc(N/N=C/c4ccc(Br)cc4)c23)C1
active: MDA-MB-435 melanoma -20.4%
inactive: SR leukemia 36.3% | RPMI-8226 leukemia 19.1% | OVCAR-8 ovarian 73.7% | OVCAR-5 ovarian 77.6% | OVCAR-4 ovarian 74% | SK-OV-3 ovarian 75.7% | IGROV1 ovarian 61.1% | OVCAR-3 ovarian 86.4% | HS 578T breast 73.9% | NCI/ADR-RES ovarian 35.4% | T-47D breast 34.2% | BT-549 breast 74.9% | SW-620 colon 55% | MCF7 breast 12.6% | HCT-116 colon 47.3% | HCC-2998 colon 72.1% | KM12 colon 46.6%

COc1ccc(-c2cc(-c3ccc(Cl)cc3)nc(SCCCC(=O)NO)n2)cc1OC
inactive: SR leukemia 19.7% | OVCAR-8 ovarian 13.5% | OVCAR-4 ovarian 19.1% | HS 578T breast 29.2% | T-47D breast 15% | BT-549 breast 30.4% | MDA-MB-435 melanoma 19.6% | KM12 colon 21.7%
active: RPMI-8226 leukemia -6.19% | OVCAR-5 ovarian 1.46% | SK-OV-3 ovarian 0.0102% | IGROV1 ovarian -1.77% | OVCAR-3 ovarian 6.86% | NCI/ADR-RES ovarian -30.6% | SW-620 colon 9.88% | MCF7 breast 1.13% | HCT-116 colon 5.45% | HCC-2998 colon -50.7%

O=C(Nc1nc(-c2ccccc2)nc2c1sc(=S)n2-c1ccccc1)C(F)(F)F
inactive: SR leukemia 89.8% | RPMI-8226 leukemia 88.5% | OVCAR-8 ovarian 86.6% | OVCAR-5 ovarian 105% | OVCAR-4 ovarian 92.3% | SK-OV-3 ovarian 91.6% | IGROV1 ovarian 106% | OVCAR-3 ovarian 105% | HS 578T breast 96.6% | NCI/ADR-RES ovarian 95.7% | T-47D breast 71.1% | BT-549 breast 98.9% | MDA-MB-435 melanoma 99.8% | SW-620 colon 103% | MCF7 breast 87% | HCT-116 colon 78.8% | HCC-2998 colon 123% | KM12 colon 91.3%

CS(=O)(=O)c1nccc(-c2c(-c3ccc(OCCc4ccccc4)cc3)nc3sccn23)n1
inactive: SR leukemia 88.5% | RPMI-8226 leukemia 94.8% | OVCAR-8 ovarian 98% | OVCAR-5 ovarian 94.7% | OVCAR-4 ovarian 67.8% | SK-OV-3 ovarian 101% | IGROV1 ovarian 110% | OVCAR-3 ovarian 104% | HS 578T breast 87% | NCI/ADR-RES ovarian 98.3% | T-47D breast 91.3% | BT-549 breast 110% | MDA-MB-435 melanoma 96% | SW-620 colon 93.7% | MCF7 breast 66.1% | HCT-116 colon 99.6% | HCC-2998 colon 106% | KM12 colon 106%

CCn1c(SC/C(=N/O)c2ccccc2)nnc1-c1ccccc1
inactive: SR leukemia 94.8% | RPMI-8226 leukemia 89.7% | OVCAR-8 ovarian 111% | OVCAR-5 ovarian 96.8% | OVCAR-4 ovarian 85.5% | SK-OV-3 ovarian 89.7% | IGROV1 ovarian 106% | OVCAR-3 ovarian 121% | HS 578T breast 101% | NCI/ADR-RES ovarian 103% | T-47D breast 120% | BT-549 breast 115% | MDA-MB-435 melanoma 105% | SW-620 colon 98.7% | MCF7 breast 112% | HCT-116 colon 101% | HCC-2998 colon 96.6% | KM12 colon 110%

OCC1OC2C(NC(=S)N2c2ccccc2)C(O)C1O (stereo not given)
inactive: SR leukemia 95.6% | RPMI-8226 leukemia 97.1% | OVCAR-8 ovarian 97.2% | OVCAR-5 ovarian 105% | OVCAR-4 ovarian 110% | SK-OV-3 ovarian 105% | IGROV1 ovarian 121% | OVCAR-3 ovarian 102% | HS 578T breast 88% | NCI/ADR-RES ovarian 105% | T-47D breast 108% | BT-549 breast 106% | MDA-MB-435 melanoma 98.3% | SW-620 colon 98.4% | MCF7 breast 103% | HCT-116 colon 111% | HCC-2998 colon 104% | KM12 colon 103%

O=C(CCl)Nc1ccc(Cc2ccc(NC(=O)CCl)cc2)cc1
active: SR leukemia 5.61% | RPMI-8226 leukemia -32.9% | OVCAR-8 ovarian 0.481% | OVCAR-5 ovarian 9.56% | IGROV1 ovarian -45.9% | OVCAR-3 ovarian -32.8% | NCI/ADR-RES ovarian 2.83% | BT-549 breast -23.5% | MDA-MB-435 melanoma 0.989% | SW-620 colon -21.8% | MCF7 breast 1.46% | HCT-116 colon -56.8% | HCC-2998 colon -14.9% | KM12 colon 0.445%
inactive: OVCAR-4 ovarian 27% | SK-OV-3 ovarian 61.7% | HS 578T breast 35.7% | T-47D breast 14.7%

CN(C)CCCN1c2ccccc2CCc2ccc(Cl)cc21
active: HCC-2998 colon -13.4%
inactive: SR leukemia 49.2% | RPMI-8226 leukemia 47.8% | OVCAR-8 ovarian 77.1% | OVCAR-5 ovarian 77.5% | OVCAR-4 ovarian 53.1% | SK-OV-3 ovarian 82.4% | IGROV1 ovarian 59.3% | OVCAR-3 ovarian 72.3% | HS 578T breast 68.7% | NCI/ADR-RES ovarian 59.5% | T-47D breast 41.3% | BT-549 breast 77.8% | MDA-MB-435 melanoma 28.5% | SW-620 colon 89% | MCF7 breast 50.8% | HCT-116 colon 43% | KM12 colon 79.3%

From PubChem BioAssay (NCI)
